# Among all 410,000 compounds or so, about 18,000 (4.4%) were called active. Inconclusive results (about 7%) are left out. The full list was thinned out, with actives kept by preference. Values without a mark were called inactive. Cut-off read from the data, not from the text of the source: active = activity change below about -60%; inconclusive = no clear call, values can overlap the other calls; inactive = above about -39%.
# Test: qHTS Assay for inhibitors of the human cytomegalovirus (HCMV)
# Conditions: HFF cells, HCMV-luciferase reporter, 72 h; at 57.5 µM; hits give low values
# In short: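 Screen run at 2 compound doses on HFFs infected with reporter HCMV, MOI 1 PFU/cell. Luciferase activity from cell lysates at 72 h post infection gave inhibition relative to buffer-only and Salinomycin wells.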
# % is set by controls: 0 for no effect and ±100 for the full control effect.
row,SMILES,"activity change, negative = inhibition"
1,CCOC(=O)c1cnc(-n2nc(C)cc2C)nc1NNc1cc(C)nc(-c2ccccc2)n1,-1.83%
2,O=C(CN1C(=O)COc2ccc(S(=O)(=O)N3CCOCC3)cc21)N1CCN(c2cccc(Cl)c2)CC1,-4.92%
3,OC(CNCC1CCCO1)Cn1c2ccc(Br)cc2c2cc(Br)ccc21 (configuration not stated),2.12%
4,CCOc1ccc(CN2CCN(Cc3ccon3)CC2CCO)cc1 (configuration not stated),3.47%
5,CCCCOc1ccc(N(CC(=O)NCC2CCCO2)C(=O)CCC(=O)Nc2cc(C)ccn2)cc1 (configuration not stated),36.3%
6,Cc1cccc(NC(=O)C2CCCN2S(=O)(=O)c2cccc3nsnc23)c1C (configuration not stated),31.6%
7,COc1cc(Cn2c3ccc(NC(=O)CC(C)c4ccccc4)cc3c(=O)n2C)ccc1F (configuration not stated),-10.4%
8,Clc1ccc(Cn2ncc3c(NCc4cccnc4)ncnc32)cc1,-72.2% (active)
9,Cc1ccc2oc(=O)c3cnn(CC(=O)N4CCN(c5cccc(Cl)c5)CC4)c3c2c1,-2.47%
10,COc1ccccc1CC1(C)C(=O)Nc2ccc(OC(F)(F)F)cc21 (configuration not stated),-18.7%
11,COc1ccc(OC)c(NC(=O)CSC2=Nc3ccccc3C3=NC(CC(=O)NCCc4ccccc4)C(=O)N23)c1 (configuration not stated),3.26%
12,COC(=O)c1ccc(COC(=O)CNC(=O)c2cccc(OC)c2)o1,-25.9%
13,COc1cccc(OC)c1C(=O)OCC(=O)/C(C#N)=C(\C)N,-27.5%
14,CNC(=O)CN1C(=O)c2cccnc2Sc2ccccc21,16.8%
15,COc1cccc(CNC(=O)C(=O)NCC(c2cccs2)S(=O)(=O)c2ccccc2)c1 (configuration not stated),-19.1%
16,COc1ccc(-n2c(SCC(=O)Nc3sc4c(c3C#N)CCCC4)nnc2-c2ccc(O)cc2)cc1,-15.5%
17,Cc1ccc(N(CC(=O)NCC2CCCO2)C(=O)CNS(=O)(=O)c2ccc(Cl)cc2)cc1 (configuration not stated),43.5%
18,Cc1cc2c(cc3c(SCc4nc(-c5ccccc5)oc4C)nnc(C)n32)o1,-3.85%
19,COc1ccccc1CC(=O)Nc1ccc(S(=O)(=O)N2CCCC2)cc1,-14.7%

row,SMILES,"activity change, negative = inhibition"
1,O=C(C[n+]1cc(-c2ccc(Cl)c(Cl)c2)n2c1CCC2)c1cccs1,-37.8%
2,C[C@@H]1CC2=C(C(=O)OC(C)(C)O2)[C@@H](C2CC2)O1,7.2%
3,Cc1ccc(C)c(N2CCN(C(=O)Cn3ncc4c(=O)oc5ccc(C)cc5c43)CC2)c1,4.14%
4,COc1cc(Br)cc2cc(S(=O)(=O)c3ccccc3)c(=O)oc12,14.3%
5,Cc1c(S(=O)(=O)NC(C)c2ccccc2)c(=O)n(C)c(=O)n1C (configuration not stated),-5.67%
6,CCCOc1ccc(Cl)cc1Nc1nc(NCCO)nc(N2CCCC2)n1,14.9%
7,Clc1ccc(C[n+]2cc(-c3ccc(Cl)cc3)n3c2CCC3)cc1,-74.1% (active)
8,CCCCS(=O)(=O)c1oc(-c2cccs2)nc1S(=O)(=O)c1ccccc1,-108% (active)
9,Cc1nc(Nc2ccc(S(=O)(=O)N3CCCC3)cc2)c2nnn(Cc3ccccc3)c2n1,-1%
10,Cc1ccc2[nH]c3c(=O)n(CC(=O)NC(C)C)ncc3c2c1,5.38%
11,CC(=O)OC1=C(C(C)=O)N(Cc2ccccc2)S(=O)(=O)c2ccccc21,3.57%
12,CCOc1ccc(-n2c(SCC(=O)NCc3ccccc3)nc3n[nH]c(C)c3c2=N)cc1,35.6%
13,CCOc1cccc2c1N[C@@H](c1ccc(C(=O)O)cc1)[C@H]1CC=C[C@@H]21,-5.85%
14,COc1ccc(-c2nc3nc(C)cc(C)n3c2Nc2c(C)cccc2C)cc1,-8%
15,CCOc1ccc(N(CC(=O)NCCc2ccc(OC)cc2)S(C)(=O)=O)cc1,-24%
16,COC(=O)c1ccc(NC(=O)c2cc3c(CO)cnc(C)c3oc2=Nc2cccc(C(N)=O)c2)cc1,-2.9%
17,COC1C(O)C(C)OC(OC2CCC3(C=O)C(CCC4C3CCC3(C)C(C5=CC(=O)OC5)CCC43O)C2)C1O (configuration not stated),-106% (active)
18,COc1cc(OC)c(NC(=O)Cc2ccc(-n3c(C)nc4cccnc43)cc2)cc1Cl,0%
19,COc1ccccc1Nc1ncc(C(C)=O)c(C)n1,16.2%

row,SMILES,"activity change, negative = inhibition"
1,CCc1c(C)sc(NC(=O)C2c3ccccc3Oc3ccccc32)c1C(=O)OC(C)C,23.5%
2,O=C(NC1CCCCC1)c1ccc2c(c1)N(Cc1ccc(Cl)cc1)C(=O)c1ccccc1S2=O (configuration not stated),8.53%
3,C=CCN1C=C(C(=O)c2ccccc2)C(=O)CC1,-25.3%
4,O=C(CCc1ccc(S(=O)(=O)N2CCOCC2)cc1)OCC(=O)c1ccc(Br)cc1,49%
5,CC(C)=C1N(S(=O)(=O)C(F)(F)F)CCC12CN(C)c1ccccc12 (configuration not stated),-18.4%
6,CCOC(=O)c1c(NC(=O)c2ccc(S(=O)(=O)N(CC)CC)cc2)sc2c1CCCCC2,49.3%
7,CCOc1ccc(NC(=O)c2c(NC(=O)Cc3ccccc3)sc3c2CCCCC3)cc1,-74.7% (active)
8,C=CCOc1ccc(C(=O)Nc2ccccc2C(=O)N2CCCC2)cc1,3.09%
9,Brc1ccc2ncnc(NCc3cccnc3)c2c1,-65.9% (active)
10,Cc1cc(C)cc(NC(=O)c2cnc3sc(N4CCCC4)nn3c2=O)c1,-28.7%
11,Cc1ccc(-c2cc(C(F)(F)F)c(C#N)c(SCC(=O)Nc3ccccc3)n2)cc1,1.85%
12,CCc1ccc(OCC(=O)OCC(=O)c2c(N)n(C)c(=O)n(C)c2=O)cc1,-68.3% (active)
13,COc1ccc(-c2cn3c(C)c(C(=O)Nc4cc(C)cc(C)c4)sc3n2)cc1,27.8%
14,CN(C)S(=O)(=O)c1cc(C(=O)Nc2ccn(C)n2)c(Cl)cc1Cl,0% (active)
15,O=[N+]([O-])c1cnc2ccc3ccccc3c2c1,-96.3% (active)
16,CC(=O)N1CCSc2ccc(S(=O)(=O)N3CCC(C)CC3)cc21,-33.3%
17,CCn1c2ccccc2c2cc(CN3CCN(Cc4cccc(Cl)c4)CC3)ccc21,-0.564%
18,O=C(Nc1ccc2ccccc2c1)Nc1ccc2snnc2c1,-97.2% (active)
19,Cc1ccccc1Cn1nc(C)c(NC(=O)c2cc(-c3ccc(F)cc3)on2)c1C,-10.2%
